In all, about 360,000 compounds went through this assay and about 6,000 (1.7%) were called active. Not shown: some 8% with an inconclusive outcome. The list comes from a sample in which actives are over-represented; it also holds similar structures and randomly drawn compounds. Values without a mark were called inactive. Calls follow the shape of the dose curve; as a rule, active = well fitted cell-killing curve with a large enough effect; inconclusive = small, poorly fitted or top-dose-only effect, or effect the other way; inactive = flat fitted curve, though single readings scatter.
Potency is read from the fitted curve at half-maximal effect.

The nature of this experiment: qHTS for induction of synthetic lethality in tumor cells producing 2HG: qHTS for the HT-1080-NT fibrosarcoma cell line.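 Also: NT is the 2HG producing partner of a matched IDH1 knockdown line; nearly all actives have a fitted effect of over 55% in size.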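 As to activity, negative = less viability: 0% = DMSO-treated cells and -100% = media-only wells without cells.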 To be noted: HT-1080-NT fibrosarcoma viability, CellTiter-Glo ATP luminescence, 48 h; series mostly up to 46.1 µM; activity, negative = less viability: at the top concentration. In short, it runs like this: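 Luminescent CellTiter-Glo readout after 48 hours of compound exposure at 37 degrees C defined viability of HT-1080-NT cells. Activity was normalized to DMSO wells and cell-free media wells; concentration-response curves were fitted and assigned curve classes.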
(In qHTS, concentration-response curves come from the screen itself.)
In the case of `CC(OC(=O)c1ccc(Cl)cc1O)C(=O)NCCC1=CCCCC1` (stereo not drawn), the “activity, negative = less viability” value was -0.249%.
On the same count and under the same terms, then `CC1CCCC(C)N1C(=O)COC(=O)c1ccccc1C(=O)c1ccccc1` (stereo not drawn), with 10.5%.
As for `CCc1ccc2nc(N(CCCN(C)C)C(=O)c3ccc4c(c3)OCCO4)sc2c1`, the Potency was 20.6 µM (active).
`CC(C)c1ccc(CC(=O)N2CCC2(C)C(=O)NS(=O)(=O)c2ccc(C(C)(C)C)cc2)cc1` (stereo not drawn): the “activity, negative = less viability” value is 2.38%.
On the same count and under the same terms, then `CC(C)(O)C#Cc1ccc(CN2CCC(CO)(CCc3ccccc3)CC2)cc1`, with -5.63%.
The same measure, in the same setting: then `CCOc1ccc(Cn2nnc(C(=O)Nc3ccc(OC)cc3OC)c2N)cc1`, with -2.78%; and `O=C(C1CCN(S(=O)(=O)c2cccs2)CC1)N1CCCCCC1`, with -5.25%.
On the same count and under the same terms, then `O=C(NCc1ccccn1)[C@@H]1CCCN1C(=O)[C@@H]1CCCN1C(=O)c1ccccc1`, with 19.3%; and `CCCCCCn1c(=O)n2n(c1=O)C[C@]1(OC(=O)NCc3ccc(OC)c(OC)c3)CN(S(=O)(=O)c3ccc(C)cc3)C[C@]1(O)C2`, with -13.8%.
In the case of `COc1cccc2sc(N(CCCN(C)C)C(=O)C(c3ccccc3)c3ccccc3)nc12`, the Potency was 20.6 µM (active).
For `O=C(Nc1nnc(SCc2c(Cl)cccc2Cl)s1)c1cccc([N+](=O)[O-])c1`, the “activity, negative = less viability” value is 0.797%.
For `CC(=O)OCC(C)n1c(=O)c2ccccc2n1C(C)=O` (stereo not drawn), the “activity, negative = less viability” value was 3.8%.
Regarding `COc1ccccc1CCNS(=O)(=O)c1cn(C)nc1C`, the “activity, negative = less viability” value was 10.6%.
Same read-out and setting: then `NC(=O)CSc1nnc(-c2cccc(S(=O)(=O)N3CCOCC3)c2)o1`, with 0.364%.
Turning to `FC(F)(F)c1ccccc1Cc1c(-c2ccccc2)nc2c3ccccc3ccn12`, the “activity, negative = less viability” value is 3.49%.
Regarding `CN(C)CCNC(=O)c1cccc(-c2cnc3c(NC=O)cc(-c4cccc(C(F)(F)F)c4)cn23)c1`, the Potency is 20.6 µM (active).
With `COc1ccc(-c2c(C)cc3oc(=O)cc(-c4ccccc4)c3c2C)cc1F`, the “activity, negative = less viability” value is 10.6%.
In the case of `c1ccc2c(NC3C4CC5CC(C4)CC3C5)nc(N3CCOCC3)nc2c1` (stereo not drawn), the Potency was 14.6 µM (active).
As for `COc1cc(OC)cc(C(=O)N[C@H](C(=O)NNC(=O)c2ccc(Br)cc2)C(C)C)c1`, the “activity, negative = less viability” value is -0.305%.
Same read-out and setting: then `CC(Sc1ccc(S(=O)(=O)N2CCN(C)CC2)cn1)C(=O)NC1CCCC(C)C1C` (stereo not drawn), with 0.927%.
Same read-out and setting: then `CC1(C(=O)Nc2cccc3c2CCCC3)CCN1C(=O)C1(c2ccccc2)CC1` (stereo not drawn), with -21.9%; and `CNc1cnc(-c2cc(OC)c(OC)c(OC)c2)cn1`, with -2.35%.
For `C[C@H](CO)N1C[C@H](C)[C@@H](CN(C)C(=O)C2CCCCC2)OCc2cnnn2CCCC1=O`, the “activity, negative = less viability” value was 2.08%.
As to `Cc1cc(Cl)ccc1-c1nc(NCCN(C)C)nc2ccsc12`, the Potency was 20.6 µM (active).
Consider `CCOC(=O)[C@]12CCCC=C1N(Cc1ccc(Cl)cc1Cl)C(=O)[C@H](CC(=O)N1CCCCC1)C2`, for which the “activity, negative = less viability” value is 14.2%.
With `Cc1cccc(-c2ncc(CN3CCC(CO)(CCCc4ccccc4)CC3)cn2)c1`, the “activity, negative = less viability” value was -3.51%.
On the same count and under the same terms, then `COc1ccc(CCn2c3c(c(=O)[nH]c2=S)CN(C(C)C)CN3)cc1OC`, with 2.34%.
As for `C=CCNc1nc(N)c([N+](=O)[O-])c(NC2CCCCC2)n1`, the “activity, negative = less viability” value was 0.683%.
Take `O=C(O)C(=Cc1ccc([N+](=O)[O-])cc1)CCc1ccccc1`: the “activity, negative = less viability” value was -1.78%.
On the same count and under the same terms, then `COc1ccc(C(=O)N[C@H](C(=O)NCc2ccccc2)C(C)C)cc1`, with 8.29%.
In the case of `COc1cc2c(cc1OC)CN(C(=O)c1cc(=O)c3ccccc3o1)CC2`, the Potency was 5.8 µM (active).
Regarding `CSc1ccc(CN2CCC2(C)C(=O)NCc2ccccc2Br)cc1` (stereo not drawn), the “activity, negative = less viability” value is -24.6%.
The same measure, in the same setting: then `Cc1cn([C@H]2C[C@H](O)[C@@H](/C=C/C(=O)NCCCc3ccccc3)O2)c(=O)[nH]c1=O`, with -2.92%; and `CCCNC(=O)C1(C)CCCN(Cc2c(C)nn(-c3ccccc3)c2C)C1` (stereo not drawn), with 12.6%.
Still for that read-out and setting: then `CCCS(=O)(=O)NC(=O)C1(C)CCCN(C(=O)c2ccnc(Cl)c2)C1` (stereo not drawn), with 22.2%.
For `CCC(Oc1ccccc1)C(=O)OCC(=O)Nc1c(C)nn(-c2ccccc2)c1C` (stereo not drawn), the “activity, negative = less viability” value is 13.5%.
As to `O=S(=O)([N-]c1nc2ccccc2nc1-[n+]1ccc(Cc2ccccc2)cc1)c1ccc(Br)s1`, the Potency was 14.6 µM (active).
Take `CCn1c(/C=C/c2ccc([N+](=O)[O-])o2)nc2ccccc2c1=O`: the Potency is 2.59 µM (active).
Regarding `COc1ccc(CCNC(=O)Nc2ccc3c(c2)c(=O)n(C)n3C)cc1OC`, the “activity, negative = less viability” value was 18.5%.
Same read-out and setting: then `C/C(=N/Nc1ccc(Cl)cc1)c1cnnc(-c2ccccc2)n1`, with 12.4%; and `CC(NC(=S)Nc1ccccc1)C1COc2ccccc2O1` (stereo not drawn), with -2.44%; and `Cc1onc(-c2c(Cl)cccc2Cl)c1C(=O)c1c[nH]c(C(=O)NC2CC2)c1`, with -5.57%.
Still for that read-out and setting: then `C=CCNc1cnn(-c2ccc(C)cc2)c(=O)c1Cl`, with 14.9%.
Same read-out and setting: then `OCCc1ccc(NCCc2ccco2)cc1`, with 18.1%; and `CC1(C(=O)NS(=O)(=O)c2ccccc2)CCN1C(=O)Cc1ccc(-c2ccccc2)cc1` (stereo not drawn), with 13%.
Regarding `Cc1c(CN2CCC(CO)(CCOc3ccccc3)CC2)[nH]c2ccc(Cl)cc12`, the Potency is 25.9 µM (active).
On the same count and under the same terms, then `Nc1nc(Nc2ccccc2F)nc(NC2CCCCC2)c1[N+](=O)[O-]`, with 16.4 µM (active).
For `Cc1ccc(NC(=S)N(CCN2CCCCC2)Cc2ccco2)cc1C`, the “activity, negative = less viability” value was -4.57%.
Same read-out and setting: then `CC1(C(=O)NS(=O)(=O)c2ccccc2)CCN1C(=O)C/C=C/c1ccccc1` (stereo not drawn), with 1.36%.
On the same count and under the same terms, then `COc1ccc(C(=O)C2CCCN(Cc3ccc4nonc4c3)C2)c(C)c1` (stereo not drawn), with -10.5%.
Still for that read-out and setting: then `O=C(CC(CC(=O)c1ccccc1)c1ccco1)c1ccccc1`, with -6.49%; and `CCCCCCN1CCN(C2CN(Cc3cn(CCCCCC)nn3)S(=O)(=O)C2)CC1` (stereo not drawn), with -28.1%; and `CC(C)CN1C(=O)CN(S(C)(=O)=O)CC1(C)C(=O)NCc1ccccc1` (stereo not drawn), with 25.9%.
As to `COc1cc(OC)c(N2CC(C(=O)Nc3cc(Cl)ccc3N3CCOCC3)CC2=O)cc1Cl` (stereo not drawn), the Potency is 5.8 µM (active).
With `Cn1c(=O)c2c(ncn2CCc2ccccc2)n(C)c1=O`, the “activity, negative = less viability” value was 10.3%.
With `CN1OC[C@@H]2CN[C@H](c3ccc(-c4ccccc4)cc3)C[C@@H]21`, the “activity, negative = less viability” value was -11.5%.
On the same count and under the same terms, then `CCOC(=O)c1cc(-c2sc(NC(=O)c3ccccc3)nc2C)n(Cc2ccccc2)n1`, with -27.9%; and `CC(=O)Nc1cnc(-c2ccc(O)cc2C)cn1`, with 11.8%.
With `CCC(=O)NCc1cc(-c2nn(C)c(=O)c3ccccc23)ccc1OC`, the “activity, negative = less viability” value is 7.47%.
With `Cc1cc(C(=O)CCl)c(C)n1CC1COc2ccccc2O1` (stereo not drawn), the Potency was 14.6 µM (active).
With `CC(=O)c1ccc(OCC(=O)N(C)C2CCS(=O)(=O)C2)cc1` (stereo not drawn), the “activity, negative = less viability” value was 14.7%.
On the same count and under the same terms, then `COc1ccc(C2Nc3ccc(NC(=O)COC(C)=O)cc3C(=O)N2Cc2ccccc2)cc1COc1ccc(NC(C)=O)cc1` (stereo not drawn), with -28.8%.
On the same count and under the same terms, then `C=CCNC(=O)/C(=C\c1cccc([N+](=O)[O-])c1)NC(=O)c1ccccc1`, with 14.3%.

The values above are taken from PubChem BioAssay AID686970 (National Center for Advancing Translational Sciences (NCATS), 2013).
